According to the supplement of paper PMC11732987, “Enantioselective OTUD7B fragment discovery through chemoproteomics screening and high-throughput optimisation” (Communications Chemistry, 2025):

Columns and labels:
Assay in all cases: log2 ratio of Biotin-Ahx-Ub-VS probe labelling (fragment/DMSO); higher = less target engagement (more negative = stronger competition), active = hit call of the paper (q ≤ 0.05, log2 ratio ≤ -1)
Details in all cases: compound concentration: 200 uM; treatment time: 3 h
USP34 = USP34 (UniProt Q70CQ2)
USP34, sequence (Q70CQ2 whole entry, the tested form may be a part): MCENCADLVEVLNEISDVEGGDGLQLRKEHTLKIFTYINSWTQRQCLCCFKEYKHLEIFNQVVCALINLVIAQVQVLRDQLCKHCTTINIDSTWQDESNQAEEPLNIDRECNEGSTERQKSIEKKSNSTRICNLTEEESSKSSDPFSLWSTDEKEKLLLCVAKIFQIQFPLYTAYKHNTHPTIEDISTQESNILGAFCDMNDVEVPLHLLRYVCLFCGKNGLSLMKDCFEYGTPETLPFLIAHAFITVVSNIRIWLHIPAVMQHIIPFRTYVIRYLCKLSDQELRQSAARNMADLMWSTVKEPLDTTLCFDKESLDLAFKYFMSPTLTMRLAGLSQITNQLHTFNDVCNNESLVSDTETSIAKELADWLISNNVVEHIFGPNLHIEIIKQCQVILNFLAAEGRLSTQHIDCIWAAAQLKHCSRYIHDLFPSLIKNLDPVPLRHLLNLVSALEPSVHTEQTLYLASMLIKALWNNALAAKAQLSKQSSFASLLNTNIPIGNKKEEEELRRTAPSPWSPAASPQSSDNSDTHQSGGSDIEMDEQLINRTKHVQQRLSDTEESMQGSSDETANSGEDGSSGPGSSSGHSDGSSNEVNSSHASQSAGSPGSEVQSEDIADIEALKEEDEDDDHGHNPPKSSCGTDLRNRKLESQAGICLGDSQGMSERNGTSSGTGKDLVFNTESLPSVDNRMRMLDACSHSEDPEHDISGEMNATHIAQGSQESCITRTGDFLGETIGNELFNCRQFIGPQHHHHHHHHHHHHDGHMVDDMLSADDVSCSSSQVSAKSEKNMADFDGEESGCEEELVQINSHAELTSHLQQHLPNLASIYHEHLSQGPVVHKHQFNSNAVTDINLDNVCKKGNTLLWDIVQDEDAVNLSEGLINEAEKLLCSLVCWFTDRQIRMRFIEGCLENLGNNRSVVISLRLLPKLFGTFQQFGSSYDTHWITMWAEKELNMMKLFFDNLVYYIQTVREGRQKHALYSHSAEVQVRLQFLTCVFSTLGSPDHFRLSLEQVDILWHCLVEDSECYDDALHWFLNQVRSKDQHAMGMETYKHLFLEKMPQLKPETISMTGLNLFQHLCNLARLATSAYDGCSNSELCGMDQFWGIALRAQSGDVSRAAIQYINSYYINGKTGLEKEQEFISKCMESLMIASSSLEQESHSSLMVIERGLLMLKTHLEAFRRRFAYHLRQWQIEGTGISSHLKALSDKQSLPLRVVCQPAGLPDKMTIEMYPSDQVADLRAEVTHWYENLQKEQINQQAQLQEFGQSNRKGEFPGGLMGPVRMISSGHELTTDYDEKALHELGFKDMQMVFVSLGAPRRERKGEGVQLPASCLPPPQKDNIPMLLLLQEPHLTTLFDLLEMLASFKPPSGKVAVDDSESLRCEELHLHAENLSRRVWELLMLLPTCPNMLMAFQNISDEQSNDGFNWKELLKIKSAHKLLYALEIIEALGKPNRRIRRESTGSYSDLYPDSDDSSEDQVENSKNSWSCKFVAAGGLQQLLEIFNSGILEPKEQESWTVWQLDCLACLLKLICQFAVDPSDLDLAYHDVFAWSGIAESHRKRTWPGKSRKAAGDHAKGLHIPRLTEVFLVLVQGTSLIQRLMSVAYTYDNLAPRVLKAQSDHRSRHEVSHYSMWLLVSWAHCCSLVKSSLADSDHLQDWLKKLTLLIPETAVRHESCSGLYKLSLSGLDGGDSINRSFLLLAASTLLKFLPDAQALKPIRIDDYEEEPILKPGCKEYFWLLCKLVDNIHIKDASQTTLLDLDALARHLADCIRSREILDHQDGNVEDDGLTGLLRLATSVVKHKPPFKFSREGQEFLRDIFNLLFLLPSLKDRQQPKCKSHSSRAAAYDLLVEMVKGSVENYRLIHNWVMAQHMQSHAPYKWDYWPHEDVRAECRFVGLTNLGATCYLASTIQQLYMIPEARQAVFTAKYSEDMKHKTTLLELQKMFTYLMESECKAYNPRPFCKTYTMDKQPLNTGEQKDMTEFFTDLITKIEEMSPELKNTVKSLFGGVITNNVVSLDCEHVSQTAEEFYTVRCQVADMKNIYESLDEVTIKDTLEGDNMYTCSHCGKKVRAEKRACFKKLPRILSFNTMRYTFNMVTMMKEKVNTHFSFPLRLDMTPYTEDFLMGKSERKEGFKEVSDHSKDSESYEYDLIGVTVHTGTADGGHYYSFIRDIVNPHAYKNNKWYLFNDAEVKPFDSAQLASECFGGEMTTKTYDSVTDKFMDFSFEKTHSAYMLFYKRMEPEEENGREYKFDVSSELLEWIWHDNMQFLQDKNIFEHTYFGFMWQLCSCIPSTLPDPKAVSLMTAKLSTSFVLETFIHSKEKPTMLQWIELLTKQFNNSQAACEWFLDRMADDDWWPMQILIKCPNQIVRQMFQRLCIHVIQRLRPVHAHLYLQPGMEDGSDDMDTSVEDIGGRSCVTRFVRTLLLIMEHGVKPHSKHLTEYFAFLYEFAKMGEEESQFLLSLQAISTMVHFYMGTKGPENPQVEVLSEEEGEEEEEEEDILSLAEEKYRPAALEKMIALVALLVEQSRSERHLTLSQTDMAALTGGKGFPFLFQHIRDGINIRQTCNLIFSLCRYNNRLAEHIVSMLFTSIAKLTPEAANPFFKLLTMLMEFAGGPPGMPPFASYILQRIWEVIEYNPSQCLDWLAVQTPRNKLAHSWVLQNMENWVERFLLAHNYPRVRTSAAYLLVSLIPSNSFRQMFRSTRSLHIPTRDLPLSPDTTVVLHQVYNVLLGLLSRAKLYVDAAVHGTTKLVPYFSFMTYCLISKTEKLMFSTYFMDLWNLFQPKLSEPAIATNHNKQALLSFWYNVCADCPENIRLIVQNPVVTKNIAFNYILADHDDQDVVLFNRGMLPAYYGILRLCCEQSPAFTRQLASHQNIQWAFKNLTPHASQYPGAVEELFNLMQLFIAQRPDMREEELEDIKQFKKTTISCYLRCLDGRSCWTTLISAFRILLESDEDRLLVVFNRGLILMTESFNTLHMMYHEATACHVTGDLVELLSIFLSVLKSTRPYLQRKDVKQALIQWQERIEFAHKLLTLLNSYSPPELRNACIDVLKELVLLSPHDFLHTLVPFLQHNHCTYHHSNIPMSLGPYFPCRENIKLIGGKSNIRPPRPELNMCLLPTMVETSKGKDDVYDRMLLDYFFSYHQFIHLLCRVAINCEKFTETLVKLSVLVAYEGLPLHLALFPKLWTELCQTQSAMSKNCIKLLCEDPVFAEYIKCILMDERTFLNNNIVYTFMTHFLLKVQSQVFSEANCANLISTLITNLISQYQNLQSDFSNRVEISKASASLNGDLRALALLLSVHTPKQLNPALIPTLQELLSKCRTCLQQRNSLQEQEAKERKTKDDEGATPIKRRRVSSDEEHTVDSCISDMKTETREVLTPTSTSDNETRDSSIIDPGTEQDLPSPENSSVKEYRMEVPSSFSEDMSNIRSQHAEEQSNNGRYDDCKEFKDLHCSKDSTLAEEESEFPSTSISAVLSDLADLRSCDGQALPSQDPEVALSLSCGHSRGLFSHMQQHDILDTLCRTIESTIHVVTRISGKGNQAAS
Procedure, shortened: (§1)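 Average log2 ratios of fragment over vehicle were obtained by unpaired t-test from global-median-normalised Spectronaut label-free quantities. Proteins with ≥2 unique peptides were included. HEK293T lysate (495 µg per sample) was treated in triplicate with fragment at 200 µM or vehicle for 3 h, then with Biotin-Ahx-Ub-VS at 0.5 µM final for 1 h, and labelled DUBs were NeutrAvidin-enriched and run by diaPASEF LC-MS/MS.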

USP36 = target: T1, USP36 (UniProt Q9P275)
T1 sequence (whole entry): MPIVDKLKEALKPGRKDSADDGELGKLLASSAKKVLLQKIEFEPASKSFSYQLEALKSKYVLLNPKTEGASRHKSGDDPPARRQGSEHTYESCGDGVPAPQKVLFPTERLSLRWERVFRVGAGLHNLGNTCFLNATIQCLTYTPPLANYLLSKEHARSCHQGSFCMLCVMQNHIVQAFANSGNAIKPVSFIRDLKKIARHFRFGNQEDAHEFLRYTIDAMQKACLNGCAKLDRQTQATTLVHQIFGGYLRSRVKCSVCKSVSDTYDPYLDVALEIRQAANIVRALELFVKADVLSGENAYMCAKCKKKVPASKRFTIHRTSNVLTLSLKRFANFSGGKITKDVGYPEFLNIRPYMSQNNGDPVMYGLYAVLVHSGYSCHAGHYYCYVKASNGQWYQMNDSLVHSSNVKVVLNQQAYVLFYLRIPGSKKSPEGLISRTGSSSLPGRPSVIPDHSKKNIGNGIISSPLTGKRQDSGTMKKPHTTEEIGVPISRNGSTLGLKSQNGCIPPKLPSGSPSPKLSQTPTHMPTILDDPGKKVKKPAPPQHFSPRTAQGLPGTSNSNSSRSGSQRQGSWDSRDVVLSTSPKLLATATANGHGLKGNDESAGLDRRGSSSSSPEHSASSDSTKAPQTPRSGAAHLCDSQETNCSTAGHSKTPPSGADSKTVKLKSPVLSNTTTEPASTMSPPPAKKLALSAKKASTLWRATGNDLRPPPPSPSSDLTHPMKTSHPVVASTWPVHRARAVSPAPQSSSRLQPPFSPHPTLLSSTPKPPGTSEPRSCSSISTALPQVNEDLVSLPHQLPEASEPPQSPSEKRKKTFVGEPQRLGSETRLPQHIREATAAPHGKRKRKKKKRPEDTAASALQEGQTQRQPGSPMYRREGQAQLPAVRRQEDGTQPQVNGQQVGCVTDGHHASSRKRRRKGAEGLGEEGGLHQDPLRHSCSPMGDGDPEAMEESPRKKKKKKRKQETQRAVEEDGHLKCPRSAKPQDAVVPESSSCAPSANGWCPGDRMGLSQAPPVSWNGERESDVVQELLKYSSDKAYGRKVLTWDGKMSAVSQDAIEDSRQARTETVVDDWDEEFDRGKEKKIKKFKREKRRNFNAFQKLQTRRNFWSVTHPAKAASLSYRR
Procedure, shortened: as §1

USP38 = target: T2, USP38 (UniProt Q8NB14)
T2 sequence (whole entry): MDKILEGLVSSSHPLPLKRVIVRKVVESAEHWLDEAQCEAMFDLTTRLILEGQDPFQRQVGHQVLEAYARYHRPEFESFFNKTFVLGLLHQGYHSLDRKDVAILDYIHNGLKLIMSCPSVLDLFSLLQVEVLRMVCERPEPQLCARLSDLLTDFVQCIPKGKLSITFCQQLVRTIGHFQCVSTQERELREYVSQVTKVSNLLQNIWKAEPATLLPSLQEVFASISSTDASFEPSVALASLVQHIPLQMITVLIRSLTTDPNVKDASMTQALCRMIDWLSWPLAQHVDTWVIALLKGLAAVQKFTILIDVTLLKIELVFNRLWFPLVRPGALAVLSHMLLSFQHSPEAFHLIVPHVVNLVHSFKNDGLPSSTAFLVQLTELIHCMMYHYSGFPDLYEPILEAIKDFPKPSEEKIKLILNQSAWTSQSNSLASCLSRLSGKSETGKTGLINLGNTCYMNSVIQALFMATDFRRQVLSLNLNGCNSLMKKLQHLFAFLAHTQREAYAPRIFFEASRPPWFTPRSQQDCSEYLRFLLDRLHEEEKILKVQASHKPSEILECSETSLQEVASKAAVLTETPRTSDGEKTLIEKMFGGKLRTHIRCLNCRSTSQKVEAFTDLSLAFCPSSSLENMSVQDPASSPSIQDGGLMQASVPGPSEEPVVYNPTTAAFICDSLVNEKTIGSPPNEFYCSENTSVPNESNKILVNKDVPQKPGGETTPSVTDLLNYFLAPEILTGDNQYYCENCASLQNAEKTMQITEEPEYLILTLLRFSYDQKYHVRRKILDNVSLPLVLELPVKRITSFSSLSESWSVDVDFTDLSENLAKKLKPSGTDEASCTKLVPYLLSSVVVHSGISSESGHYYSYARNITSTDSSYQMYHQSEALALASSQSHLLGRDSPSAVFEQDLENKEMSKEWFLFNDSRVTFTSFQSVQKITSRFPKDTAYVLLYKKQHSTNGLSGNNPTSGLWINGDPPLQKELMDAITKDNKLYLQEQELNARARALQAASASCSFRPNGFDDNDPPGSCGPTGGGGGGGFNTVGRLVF
Procedure, shortened: as §1

USP39 = target: T3, USP39 (UniProt Q53GS9)
T3 sequence (whole entry): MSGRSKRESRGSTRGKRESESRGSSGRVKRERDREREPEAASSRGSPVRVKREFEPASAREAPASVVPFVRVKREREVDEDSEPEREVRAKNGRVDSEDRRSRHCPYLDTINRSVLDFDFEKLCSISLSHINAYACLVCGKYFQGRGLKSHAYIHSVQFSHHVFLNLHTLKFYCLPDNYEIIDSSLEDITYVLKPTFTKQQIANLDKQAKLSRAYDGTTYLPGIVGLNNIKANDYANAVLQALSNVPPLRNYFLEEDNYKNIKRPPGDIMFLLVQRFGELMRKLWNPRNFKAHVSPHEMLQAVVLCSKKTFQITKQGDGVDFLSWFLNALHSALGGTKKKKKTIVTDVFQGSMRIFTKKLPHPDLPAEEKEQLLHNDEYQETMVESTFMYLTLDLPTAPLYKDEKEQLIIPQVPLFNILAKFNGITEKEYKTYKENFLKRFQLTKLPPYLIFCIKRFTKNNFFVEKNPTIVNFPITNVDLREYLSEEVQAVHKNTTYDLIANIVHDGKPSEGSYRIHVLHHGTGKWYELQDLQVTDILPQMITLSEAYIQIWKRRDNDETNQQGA
Procedure, shortened: as §1

USP4 = target: T4, USP4 (UniProt Q13107)
T4 sequence (whole entry): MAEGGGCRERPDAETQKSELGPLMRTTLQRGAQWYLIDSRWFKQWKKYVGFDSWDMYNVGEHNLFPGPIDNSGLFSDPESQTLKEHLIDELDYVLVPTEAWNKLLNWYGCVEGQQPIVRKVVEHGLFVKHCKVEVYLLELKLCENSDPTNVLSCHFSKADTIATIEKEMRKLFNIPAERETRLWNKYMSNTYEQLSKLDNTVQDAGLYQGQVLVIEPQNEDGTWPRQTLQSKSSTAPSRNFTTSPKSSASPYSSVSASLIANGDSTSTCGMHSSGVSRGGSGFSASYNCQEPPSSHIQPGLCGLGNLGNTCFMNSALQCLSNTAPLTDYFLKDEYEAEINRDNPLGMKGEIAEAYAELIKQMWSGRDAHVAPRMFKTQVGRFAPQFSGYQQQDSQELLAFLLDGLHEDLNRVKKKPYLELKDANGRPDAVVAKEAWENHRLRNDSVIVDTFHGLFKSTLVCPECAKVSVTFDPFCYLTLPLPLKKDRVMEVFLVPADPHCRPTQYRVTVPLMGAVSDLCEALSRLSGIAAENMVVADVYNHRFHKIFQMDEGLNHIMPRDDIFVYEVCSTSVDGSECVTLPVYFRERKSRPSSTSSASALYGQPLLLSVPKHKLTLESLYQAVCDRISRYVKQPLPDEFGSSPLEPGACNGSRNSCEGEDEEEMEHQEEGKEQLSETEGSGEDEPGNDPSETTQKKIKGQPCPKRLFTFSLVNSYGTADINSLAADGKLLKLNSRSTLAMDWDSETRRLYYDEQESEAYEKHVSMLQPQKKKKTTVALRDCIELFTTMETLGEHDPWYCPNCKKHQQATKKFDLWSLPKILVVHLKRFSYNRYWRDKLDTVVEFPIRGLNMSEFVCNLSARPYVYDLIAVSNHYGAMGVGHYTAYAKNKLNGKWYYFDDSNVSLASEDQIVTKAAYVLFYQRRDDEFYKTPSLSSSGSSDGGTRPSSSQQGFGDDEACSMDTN
Procedure, shortened: as §1

Measured: log2 ratio of Biotin-Ahx-Ub-VS probe labelling

NC(=O)C1CCCCN1C(=O)CCl (stereo not given)
inactive: USP34 -0.0479 | USP36 -0.322 | USP38 0.0849 | USP39 0.0987 | USP4 -0.0651
